Source: PubChem BioAssay (NCI)
Values joined by “and” are separate entries in the source; they are usually repeats but may differ in a detail not shown here. Identical values can stand only once. About 83,000 compounds went through this panel and 20% of them were active in at least one assay; those are over-represented in the sample as a whole.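 Each cell line was grown in a 96-well plate and treated with one concentration of compound for 48 hours. Values below 10 were considered active.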 Unmarked numbers belong to inactive results. Active and inactive are the calls of the source.

These compounds were tested on MDA-MB-468 breast (assay: NCI-60 one-dose screen, 48 h (100 = growth as untreated, 0 = no growth, -100 = all killed)). Conditions: 10 µM unless noted.

Row | SMILES | growth
1 | COc1ccc(-c2cc3c(OC)c(OC)c(OC)cc3oc2=O)cc1 | 23.6%
2 | Cc1ccc(C2=Nc3c(N)nc(N)nc3NC(c3cccc(Nc4ccnc5cc(C(F)(F)F)ccc45)c3)C2)cc1 (stereo not given) | 14.7%
3 | CCC([N+](=O)[O-])S(=O)(=O)c1ccc(C)cc1 (stereo not given) | 91.3%
4 | O=C(CO[N+](=O)[O-])Nc1ccc(C(=O)/C=C/c2ccc(Cl)cc2)cc1 | 48.7%
5 | CCN(CC)CCOC(=O)c1cccnc1 | 94.9%
6 | CCCC(OC(C)=O)c1ccc2c(c1)OCO2 (stereo not given) | 103%
7 | C=C1CC2(OC1=O)C(=O)N(C)c1ccc(I)cc12 (stereo not given) | -79.2% (active)
8 | COC(=O)C(=[N+]=[N-])C(=O)c1ccc([N+](=O)[O-])o1 | 81.7%
9 | COc1cc(NC(=O)NCc2ccco2)ccc1-c1ccc(NC(=O)NCc2ccco2)cc1OC | 16.8%
10 | O=C1OCC2=C1C(c1cccc([N+](=O)[O-])c1)c1cc3c(cc1N2CCO)CCC3 (stereo not given) | 4.98% (active)
11 | O=C(O)c1ccnc(Br)c1 | 91.1%
12 | Clc1ccc([C@@H]2C[C@@H]3Cc4cc(Br)c5ccccc5c4N2O3)c(Cl)c1 | 59.2%
13 | COc1cc(C2C=C(C)N=C3SC=CN32)cc(OC)c1OC (stereo not given) | 97.5%
14 | CCOC(=O)Nc1ccc2nc(Sc3ccc(Cl)cc3)sc2c1 | 0.385% (active)
15 | COc1ccc(/C=C/C(=O)NCCO)cc1 | 101%
16 | COc1ccc(C[n+]2c3ccccc3n3c4ccc(N)cc4ccc32)c(OC)c1OC | -22.5% (active)
17 | CC(=O)N1N=C(c2ccc(Nc3ccnc4cc(Cl)ccc34)cc2)CC1c1ccc(Cl)cc1 (stereo not given) | 24.3%
18 | FC(F)(F)c1ccc(CNc2ccc(Cc3c[nH]c4ncc(Cl)cc34)cn2)cn1 | -0.191% (active)
19 | CNC(=O)c1cc(Oc2ccc3nc(NC(=O)Nc4ccc(CN5CCOCC5)c(C(F)(F)F)c4)sc3c2)ccn1 | -17.2% (active)
20 | CCCc1c(OC(=O)c2ccccc2)nc2[nH]c(=O)sc2c1C | 84.4%

Row | SMILES | growth
21 | CC[C@]1(O)C[C@@H]2CN(CCc3c([nH]c4ccccc34)[C@@](C(=O)OC)(c3cc4c(cc3OC)N(C)[C@H]3[C@@](O)(C(=O)OC)[C@H](OC(C)=O)[C@]5(CC)C=CCN6CC[C@]43[C@@H]65)C2)C1 | 19.8%
22 | C#CCOc1cccc(-c2nc(N)nc(Nc3ccccc3SSc3ccccc3Nc3nc(N)nc(-c4cccc(OCC#C)c4)n3)n2)c1 | 73%
23 | COc1ccc(-c2nn(-c3cccc(Cl)c3)cc2/C=C2\NC(=S)N(c3ccc(Cl)cc3)C2=O)cc1 | -56.7% (active)
24 | C#Cc1cccc(NC(=O)Nc2ccccc2NC(=O)CCl)c1 | -45.2% [8.25 µM] (active)
25 | C#CCOc1ccc2ncnc(NCc3cccc(NC(=O)CCl)c3)c2c1 | 4.87% [8.25 µM] (active)
26 | COC(=O)CNC(=O)[C@]12CCC(C)(C)C[C@H]1C1=CC[C@@H]3[C@@]4(C)Cc5c([nH]c6ccccc56)C(C)(C)[C@@H]4CC[C@@]3(C)[C@]1(C)CC2 | 102%
27 | C=C1N(C)c2ccc(Cl)cc2C1(C)C | 5.23% (active)
28 | CCCc1cccc(CCC)c1O | 118%
29 | O=C1CC(c2ccc3c(c2)OCO3)c2ncn(-c3ccc(Cl)cc3)c2N1 (stereo not given) | 13%
30 | O=C1C(=O)c2ccc(Br)cc2-c2cc(Br)ccc21 | 0.713% (active)
31 | Cc1cc(N(CCNc2ccnc3cc(Cl)ccc23)Cc2ccc3c(c2)OCO3)nc(N2CCCC2)n1 | -39.4% (active)
32 | Cc1ccc(NC(=O)N/C(N)=N/c2nc(=O)c3ccccc3s2)cc1 | 89.9%
33 | COc1ccc(-c2nnc3n(C)c(=O)c4ccccc4n23)cc1O | -2.48% (active)
34 | N#Cc1ccc(/C=C/C(=O)c2ccccc2)cc1 | 43.5% and 48.9%
35 | CCc1cc(OC(=O)N2CCN(CCC(C)(COC(C)(C)C)COC(C)(C)C)CC2)ccc1Nc1cc(-c2ccc(-n3cccn3)cc2)[nH]n1 | 82.4%
36 | C[C@H]1C(=O)C23CCC1C[C@@]21O[C@@H]2C(C)(C)C=CC(=O)C23COC1=O | 102%
37 | Fc1cc2c(cc1Cl)N(c1ncnc3ccc(-c4cnc5[nH]ncc5c4)cc13)CC2 | 49.5%
38 | O=[N+]([O-])C=C(c1ccccc1)c1ccccc1 | -4.43% (active)
39 | Cc1occc1-c1n[nH]c(=S)n1N1C(=O)CSC1=S | 103%
40 | Cc1ccc2c(n1)C(=O)C(Br)=C(C1CCCC1)C2=O | 95.2%
